Activity calls are given as the source filed them. No rule for the calls is given here.

In the assay the target is Serine/threonine-protein kinase pim-1 (Homo sapiens) (UniProt P11309). Kind of assay: compound-induced PIM1 thermal stabilization – biophysical, human, melting temperature shift (AID 393). Conditions: Thermal shift assay, stronger effect = higher value; at 10 µM, protein 2 µM, buffer 10 mM PIPES, pH 6.5, NaCl 150 mM unless noted.
Serine/threonine-protein kinase pim-1 (Homo sapiens), sequence (P11309 whole entry, looked up): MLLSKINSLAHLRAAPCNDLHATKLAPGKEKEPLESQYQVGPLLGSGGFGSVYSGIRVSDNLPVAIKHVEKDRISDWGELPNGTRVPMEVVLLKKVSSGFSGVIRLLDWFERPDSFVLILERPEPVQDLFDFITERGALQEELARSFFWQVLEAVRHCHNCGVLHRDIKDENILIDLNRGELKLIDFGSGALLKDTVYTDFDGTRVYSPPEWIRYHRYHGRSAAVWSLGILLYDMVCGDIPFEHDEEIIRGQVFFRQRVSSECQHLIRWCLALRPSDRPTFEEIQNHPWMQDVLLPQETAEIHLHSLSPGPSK
As for `Oc1cccc(-c2cnc3ccc(NCC4CC4)nn23)c1`, the Tm shift was 4.42 Celsius (active). As for `CC(=O)c1cccc(-c2cnc3ccc(NCC4CC4)nn23)c1`, the Tm shift is 6.41 Celsius [at 5 µM, protein 1 µM, buffer 10 mM HEPES] (active). With `Clc1cccc(-c2cnc3ccc(NC4CCOCC4)nn23)c1` the figure was 7.02 Celsius [at 10 µM, protein 3 µM, buffer 10 mM HEPES] (active); with `O=c1[nH]cnc2c1sc1nc3ccccc3cc12`, 3.3 Celsius (active). With `O=C1NC(=O)C(c2cn(CCCn3ccnc3)c3ccccc23)=C1Nc1ccccc1` the figure was 3.1 Celsius [at 10 µM, protein 2 µM, buffer 10 mM Na Citrate, pH 6.5, NaCl 150 mM] (active); with `Oc1[nH]c2ccccc2c1C=Nc1ccc2c(c1)OCCO2`, 4.66 Celsius (active); with `CC(=O)n1c(O)c(C2=NC(=S)NC2=O)c2ccccc21`, 3.17 Celsius (active). With `Cc1cc(O)c2c(c1)C(=O)c1cc(O)cc(O)c1C2=O` the figure was 6.3 Celsius [at 10 µM, protein 2 µM, buffer 10 mM Na Citrate, pH 6.5, NaCl 150 mM] (active); with `Fc1cccc(-c2cnc3ccc(NC4CCOCC4)nn23)c1`, 6.94 Celsius (active); with `O=C(O)c1cccc(-c2cnc3ccc(NC4CCOCC4)nn23)c1`, 9.27 Celsius (active). For the compound `CC(C)(C)c1nc2c3cc[nH]c(=O)c3c3cc(F)ccc3c2[nH]1`, the Tm shift was 4.9 Celsius [at 10 µM, protein 2 µM, buffer 10 mM Na Citrate, pH 6.5, NaCl 150 mM] (active). With `O=C1NCc2c1c1c3ccccc3[nH]c1c1[nH]c3ccccc3c21` the figure was 7.8 Celsius [at 10 µM, protein 2 µM, buffer 10 mM Na Citrate, pH 6.5, NaCl 150 mM] (active).

On to `Fc1ccc(CNc2ccc3ncc(-c4ccco4)n3n2)cc1`, for which the Tm shift is 6.35 Celsius [at 5 µM, protein 1 µM, buffer 10 mM HEPES] (active).

For `FC(F)(F)Oc1cccc(-c2cnc3ccc(NC4CCOCC4)nn23)c1`, the Tm shift was 9.75 Celsius (active). With `CC(=O)Nc1cccc(-c2cnc3ccc(NC4CCOCC4)nn23)c1` the figure was 3.48 Celsius (active); with `Nc1cccc(-c2cnn3ccc(Nc4cccc(Cl)c4)nc23)c1`, 6.21 Celsius (active); with `Nc1cc2ncnc(Nc3cccc(Br)c3)c2cc1N`, 3.4 Celsius [at 10 µM, protein 2 µM, buffer 10 mM Na Citrate, pH 6.5, NaCl 150 mM] (active). As to `c1ccc(-c2cnc3ccc(NCc4ccco4)nn23)cc1`, the Tm shift is 3.07 Celsius [at 5 µM, protein 1 µM, buffer 10 mM HEPES] (active).

For `CCC(CO)Nc1ccc2ncc(-c3ccc(F)c(Cl)c3)n2n1` (stereo unspecified), the Tm shift was 9.05 Celsius (active). With `CCC(CO)Nc1ccc2ncc(-c3ccc(OC)nc3)n2n1` (stereo unspecified) the figure was 4.1 Celsius (active). With `CC(C)[C@@H](CO)Nc1ccc2ncc(-c3cccc(C(F)(F)F)c3)n2n1` the figure was 8.83 Celsius (active); with `FC(F)(F)Oc1cccc(-c2cnc3ccc(NCC4CC4)nn23)c1`, 7.73 Celsius (active); with `Cc1ccc2c(c1)=C(c1[nH]c(=S)[nH]c1O)C(=O)N=2`, 6.4 Celsius (active).

As for `COc1cc(/C=C/C(=O)CC(=O)/C=C/c2ccc(O)c(OC)c2)ccc1O`, the Tm shift was 4.2 Celsius [at 10 µM, protein 2 µM, buffer 10 mM Na Citrate, pH 6.5, NaCl 150 mM] (active).

For the compound `N=C(N)SCCCn1cc(C2=C(c3c[nH]c4ccccc34)C(=O)NC2=O)c2ccccc21`, the Tm shift was 10.7 Celsius [at 10 µM, protein 2 µM, buffer 10 mM Na Citrate, pH 6.5, NaCl 150 mM] (active). For `NCCCn1cc(C2=C(c3c[nH]c4ccccc34)C(=O)NC2=O)c2ccccc21`, the Tm shift is 9 Celsius [at 10 µM, protein 2 µM, buffer 10 mM Na Citrate, pH 6.5, NaCl 150 mM] (active).

Consider `O=c1[nH]c(O)c2c1c1c3ccccc3nc1n1cncc21`, for which the Tm shift is 9.3 Celsius [at 10 µM, protein 2 µM, buffer 10 mM Na Citrate, pH 6.5, NaCl 150 mM] (active). For `Oc1cccc(-c2cnc3ccc(NC4CCOCC4)nn23)c1` the value was 3.66 Celsius (active); for `Clc1cccc(Nc2ccn3ncc(-c4ccsc4)c3n2)c1`, 3.99 Celsius [at 10 µM, protein 2 µM, buffer 25 mM HEPES, pH 7.5, NaCl 250 mM] (active); for `COc1ccc2oc3c(=O)[nH]cnc3c2c1`, 3.45 Celsius (active). With `CCC(CO)Nc1ccc2ncc(-c3ccc(O)cc3)n2n1` (stereo unspecified) the figure was 6.96 Celsius (active).

The record behind these values is PubChem BioAssay AID393 (SGCOxCompounds, 2006).
